According to PubChem BioAssay:

Experiment: mitochondrial membrane potential change in A549 cells, profiling panel, cell-based, JC-1 fluorescence, basal, 24 h, 100 nL (AID 1138);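 note: A549 lung adenocarcinoma cells under basal conditions with no added stimulus; test concentration not given here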
Settings: higher = more signal

With `COC(=O)[C@H](CCSC)NC(=O)CC=C[C@@H](C)CO` as the molecule, how does the z-score read?
The z-score was -1.08.

For `C[C@H]1CC[C@@H](C(=O)O)N[C@@H]1c1cccc(N2CCCC2=O)c1`, which z-score is on record?
The z-score was 1.21.

For `C#CCCCON=C1C[C@@H](O)[C@@H](O)[C@@H]2[C@@H]3C(=O)N([C@@H](C)c4ccccc4)C(=O)[C@@H]3CC[C@@H]12`, which z-score is on record?
Its z-score is -0.683.

With `COC(=O)[C@H](C)NC(=O)CCC1CC(OC(=O)NCc2ccc3c(c2)OCO3)CC2(CCCC(COC(=O)NCc3ccccc3)O2)O1` (stereo partly specified) as the molecule, how does the z-score read?
The z-score was 1.05.

Which z-score does the source give for `CCOC(=O)CCN1C(=O)[C@H]2[C@H]3[C@H](O)[C@H](O)CC(=NNC(=O)OCC)[C@H]3CC[C@H]2C1=O` here?
The z-score was -0.918.

For `CC(C)(C)N1C(=O)[C@H]2[C@@H]3C(=CC[C@H]2C1=O)C(=O)[C@H]1O[C@H]1[C@H]3O`, which z-score is on record?
The z-score was -0.732.

With `O=C1[C@H]2[C@H]3[C@H](O)[C@H](O)CC(=NO[C@@H]4O[C@H](CO)[C@@H](O)[C@H](O)[C@H]4O)[C@@H]3CC[C@H]2C(=O)N1C1CCCCC1` as the molecule, how does the z-score read?
Its z-score is 0.76.

Which z-score does the source give for `COc1ccc(COC(=O)NN=C2C[C@@H](O)[C@@H](O)[C@@H]3[C@@H]4C(=O)N([C@@H](C)c5ccccc5)C(=O)[C@@H]4CC[C@@H]23)cc1` here?
The z-score was -0.304.

With `COc1ccc(COC(=O)NN=C2C[C@@H](O)[C@@H](O)[C@@H]3[C@@H]4C(=O)N(Cc5ccccc5)C(=O)[C@@H]4CC[C@@H]23)cc1` as the molecule, how does the z-score read?
The z-score was 0.485.

With `CC(C)[C@@H](OCc1ccccc1)[C@H](C)C=NO[C@@H](C)c1cn([C@H](CO)Cc2ccccc2)nn1` as the molecule, how does the z-score read?
Its z-score is -1.02.

With `CCOC(=O)[C@H](Cc1ccccc1)NC(=O)CCC1CC(OC(=O)NCc2ccc3c(c2)OCO3)CC2(CCCC(COC(=O)NCCOc3ccccc3)O2)O1` (stereo partly specified) as the molecule, how does the z-score read?
The z-score was 1.37.
